Compound activity: PubChem, Sanford-Burnham Center for Chemical Genomics
HIF-2a inh – inhibitors of HIF-2a; inhibition, % at 18.8 µM; 786-0 RCC cells HIF-2a reporter, luciferase luminescence, overnight; 360,000 tested, 0.72% active; AID 624352;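 active = inhibition of the luminescence signal of 40% or more relative to plate controls, in a single-dose primary screen at 18.75 µM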
CF NFkB block – blocks PAF-induced NF-kB reporter in cystic fibrosis cells. inhibition, % at 5 µM. KKLEB NF-kB-GFP reporter, GFP fluorescence overnight. 360,000 tested, 0.86% active;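 active = at least 50% inhibition at 5 µM, scaled per plate between neutral and stimulator controls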;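 also: PAF is a Pseudomonas aeruginosa culture filtrate used as stimulus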
KKLEB tox – counter-screen for CF NF-kB inhibitors: cytotoxicity; 360,000 tested, 0.36% active; KKLEB CF airway cells viability, ATPlite luminescence, overnight; stronger effect = lower value; cells stimulated with P. aeruginosa culture filtrate; activity change (cytotoxicity), % at 5 µM;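 active = corrected activity change at or below -50% at 5 µM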
iPSC survival up – enhancers of human iPSC single-cell survival | 360,000 tested, 0.044% active | survival enhancement, % at 20 µM | hiPSC single-cell survival, ATPlite luminescence; 100% = ROCK inhibitor wells, 0% = DMSO; in the data active = survival enhancement above about 18%;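 also: cells exposed to compounds for 16 hours before the ATP read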
PPC-1+TRAIL kill – compounds killing PPC-1 cancer cells with TRAIL present (potentiator screen, no TRAIL-free arm) | PPC-1 cells + TRAIL, ATPLite viability luminescence | 220,000 tested, 0.41% active | AID 1443 | cell killing (% activity), % at 4 µM or 5 µM;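 active = cell killing above 50% in the first pass at 4 µM, then a duplicate retest at 5 µM averaging 50% or more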
C8 TRAIL sens – sensitizes caspase-8 expressing cells to TRAIL; NB7+C8 cells + TRAIL, ATPlite viability luminescence; inhibition (viability loss, TRAIL sensitization), % at 10 µM; AID 624354; 360,000 tested, 1% active;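 active = compounds causing at least 50% loss of cell viability in the single-dose screen, relative to plate controls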
Numbers stand for hits. Shown are actives, neighbours in structure and some others; about 2.2% of the full set was active somewhere.

Results for COc1cc(OC)cc(C(=O)Nc2nnc(NC(=S)Nc3ccccc3)s2)c1 ?
HIF-2a inh: inactive; CF NFkB block: 65; KKLEB tox: inactive; iPSC survival up: inactive; PPC-1+TRAIL kill: inactive; C8 TRAIL sens: inactive

How did O=C(/C=C/Nc1ccc(Br)cc1F)c1ccccc1 do in these assays?
HIF-2a inh: inactive; CF NFkB block: inactive; KKLEB tox: -78; iPSC survival up: inactive; PPC-1+TRAIL kill: 80; C8 TRAIL sens: 94

Results for COc1ccc(O)c(/C=N/NC(=S)Nc2cccnc2)c1 ?
HIF-2a inh: inactive; CF NFkB block: inactive; KKLEB tox: inactive; iPSC survival up: inactive; PPC-1+TRAIL kill: inactive; C8 TRAIL sens: 65

What do the screens show for `O=C1C=C(N(CCO)Cc2ccccc2)c2ccccc2C1=O`?
HIF-2a inh: inactive; CF NFkB block: 68.1; KKLEB tox: inactive; iPSC survival up: inactive; PPC-1+TRAIL kill: inactive; C8 TRAIL sens: inactive

Results for Cc1ccc(NC(=O)c2ccccc2OCC(=O)c2ccc(F)cc2)cc1 ?
HIF-2a inh: inactive; CF NFkB block: inactive; KKLEB tox: inactive; iPSC survival up: inactive; PPC-1+TRAIL kill: inactive; C8 TRAIL sens: inactive

How did N#Cc1c(N)n(C2OC(CO)C(O)C2O)c2ncnc(N)c12 (centres undefined) do in these assays?
HIF-2a inh: 71; CF NFkB block: 89; KKLEB tox: -62; iPSC survival up: inactive; C8 TRAIL sens: inactive

What do the screens show for `CCCCS/C(N)=N/N=C/c1cc(C)ccc1O`?
HIF-2a inh: inactive; CF NFkB block: inactive; KKLEB tox: inactive; iPSC survival up: inactive; PPC-1+TRAIL kill: inactive; C8 TRAIL sens: inactive

Results for CC(C)=CCc1c(O)cc(O)c2c(=O)c(O[C@@H]3O[C@@H](C)[C@H](O)[C@@H](O)[C@H]3O)c(-c3ccc(O)cc3)oc12 ?
HIF-2a inh: inactive; CF NFkB block: 67.5; KKLEB tox: inactive; iPSC survival up: inactive; C8 TRAIL sens: inactive

Results for Cc1ccc(-c2nc(-c3ccccn3)no2)cc1[N+](=O)[O-] ?
HIF-2a inh: inactive; CF NFkB block: inactive; KKLEB tox: inactive; iPSC survival up: inactive; PPC-1+TRAIL kill: inactive; C8 TRAIL sens: 52

How did O=S(=O)(Nc1ccc(NS(=O)(=O)c2ccccc2)c2ccccc12)c1ccccc1 do in these assays?
HIF-2a inh: inactive; CF NFkB block: inactive; KKLEB tox: inactive; iPSC survival up: inactive; C8 TRAIL sens: inactive

What do the screens show for `COC(=O)c1scc(C)c1NS(=O)(=O)c1ccc(NC(C)=O)cc1`?
HIF-2a inh: inactive; CF NFkB block: inactive; KKLEB tox: inactive; iPSC survival up: inactive; PPC-1+TRAIL kill: inactive; C8 TRAIL sens: inactive

How did COc1ccc(NS(=O)(=O)c2cccc(C(=O)NNC(=O)c3ccc(=O)[nH]c3)c2)cc1 do in these assays?
HIF-2a inh: inactive; CF NFkB block: inactive; KKLEB tox: inactive; iPSC survival up: inactive; C8 TRAIL sens: inactive

What do the screens show for `CC(=O)c1c(C)[nH]c(C(=O)CSc2nnc(-c3ccco3)o2)c1C`?
HIF-2a inh: inactive; CF NFkB block: inactive; KKLEB tox: inactive; iPSC survival up: inactive; PPC-1+TRAIL kill: inactive; C8 TRAIL sens: inactive

How did CC(C)(C)OC(=O)NCc1ccc(NC(=O)c2nc[nH]c2C(=O)N[C@@H](Cc2ccccc2)C(=O)OCc2ccccc2)cc1 do in these assays?
HIF-2a inh: inactive; CF NFkB block: inactive; KKLEB tox: inactive; iPSC survival up: inactive; PPC-1+TRAIL kill: inactive; C8 TRAIL sens: 83

How did O=C(O)c1cc2ccccc2c(N=Nc2cccnc2)c1O do in these assays?
HIF-2a inh: 73; CF NFkB block: inactive; KKLEB tox: inactive; iPSC survival up: inactive; C8 TRAIL sens: inactive

How did O=C(Nc1ccccc1)c1cc2ccccc2o1 do in these assays?
HIF-2a inh: inactive; CF NFkB block: inactive; KKLEB tox: inactive; iPSC survival up: inactive; PPC-1+TRAIL kill: inactive; C8 TRAIL sens: 56

What do the screens show for `Cc1ccc(C)c(N2CCN(C(=O)CCS(=O)(=O)c3ccc4c(c3)CCN4C(=O)C3CC3)CC2)c1`?
HIF-2a inh: inactive; CF NFkB block: inactive; KKLEB tox: inactive; iPSC survival up: inactive; C8 TRAIL sens: inactive

Results for O=C(N/N=C/c1ccc(Cl)c([N+](=O)[O-])c1)c1ccc2c(c1)OCCO2 ?
HIF-2a inh: inactive; CF NFkB block: inactive; KKLEB tox: inactive; iPSC survival up: inactive; C8 TRAIL sens: inactive
